{"source": "PubChem BioAssay AID485314", "about": "(National Center for Advancing Translational Sciences (NCATS), 2010)", "note": "The whole screen tested about 340,000 compounds, of which about 4,500 (1.3%) were called active. Inconclusive results (about 5%) are left out. Shown is part of a subset that was picked to be rich in actives. Unmarked numbers belong to inactive results. Calls follow the shape of the dose curve; as a rule, active = well fitted inhibition curve with a large enough effect; inconclusive = small, poorly fitted or top-dose-only effect, or another doubt; inactive = no such curve, though single readings can be large or run the other way. % is scaled to controls: 0 for no effect and ±100 for the full control effect; potency is read from the fitted curve at half-maximal effect.", "data": [{"biological_target": "DNA polymerase beta (Homo sapiens) (UniProt P06746)", "experiment": "qHTS Assay for Inhibitors of DNA Polymerase Beta", "conditions": "Pol beta primer extension/strand displacement, fluorescence kinetic; series mostly up to 114 µM; activity change, negative = inhibition: at the top concentration", "in_short": "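10 nM enzyme + cpd, 15 min RT; start with substrate 50 nM final; read 0 min and after 10 min RT. Corrected, normalized data; 4-parameter Hill curve fit.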", "units": {"activity change, negative = inhibition": "%"}, "values": [{"smiles": "Cc1cc(NC(=O)CSc2nc3cc(Cl)ccc3c(=O)n2Cc2ccco2)no1", "activity change, negative = inhibition": -0.389}, {"smiles": "CCOc1ccc(Nc2nc3c(S(=O)(=O)c4cccc(Cl)c4)nnn3c3ccsc23)cc1", "activity change, negative = inhibition": 74.9}, {"smiles": "Cc1ccccc1OCCSc1nc2ccc(NC(=O)c3ccco3)cc2s1", "activity change, negative = inhibition": 0.968}, {"smiles": "Cc1coc2c(O)cc3c(c12)OC1(N2CCCCC2)C(=O)NCCCC31", "note": "(stereo unspecified)", "Potency": "50.1 µM (active)"}, {"smiles": "Clc1cccc(-c2nc3nc4ccccc4nc3n2Cc2ccco2)c1", "activity change, negative = inhibition": -2.15}, {"smiles": "Nc1ccc(-c2sc(N)nc2-c2ccccc2)cc1", "activity change, negative = inhibition": 23.9}, {"smiles": "CC(C)c1ccc(Cn2c(COc3ccccc3)nc3ccccc32)cc1", "activity change, negative = inhibition": 19.8}, {"smiles": "Cc1ccc(C)c(N2CCN(C(=O)Cn3nc(C)c4sc5ccccc5c4c3=O)CC2)c1", "activity change, negative = inhibition": 4.61}, {"smiles": "CC(C)(C)c1ccc(OCC(=O)N2CCC(c3nc4ccccc4s3)CC2)cc1", "activity change, negative = inhibition": 10.9}, {"smiles": "Cc1c(C)n(Cc2ccc(Cl)cc2)c2ccc(C(=O)N3CCN(c4ccccc4F)CC3)cc12", "activity change, negative = inhibition": -25.6}, {"smiles": "Cc1ccc2nc(/C(C#N)=C/c3ccc(-c4ccc(C(=O)OC(C)C)cc4)o3)[nH]c2c1", "Potency": "28.2 µM (active)"}, {"smiles": "COc1ccc(/C=C/c2nc(C#N)c(NCc3ccc(F)cc3)o2)cc1OC", "activity change, negative = inhibition": -25.4}, {"smiles": "O=c1cc2nc(-c3ccccc3)nc(SCCOc3ccc(Cl)cc3)n2[nH]1", "Potency": "20 µM (active)"}, {"smiles": "CCOc1cccc(NC(=O)CSc2ncc(-c3ccc(Cl)cc3)[nH]2)c1", "activity change, negative = inhibition": -0.737}, {"smiles": "COc1ccc(S(=O)(=O)NCc2cccn2Cc2cccc(C)c2)cc1Cl", "activity change, negative = inhibition": -0.864}, {"smiles": "CCc1nc2ccccc2n(CCOCCOCCn2c(=O)c(CC)nc3ccccc32)c1=O", "Potency": "35.5 µM (active)"}, {"smiles": "Cc1cc(=O)n2[nH]c(-c3cccc(Cl)c3)cc2n1", "activity change, negative = inhibition": -0.142}, {"smiles": "CC(C)CNC(=O)COC(=O)/C=C/c1ccco1", "Potency": "28.2 µM (active)"}, {"smiles": "COc1ccc(-n2c(SCC(=O)Nc3ccc(Cl)c(C)c3)nc3n[nH]c(C)c3c2=N)cc1", "activity change, negative = inhibition": -7.34}, {"smiles": "COc1ccc(C(=O)Nc2cccc(C(=O)OCc3cc(=O)n4c5c(sc4n3)CCCC5)c2)cc1", "activity change, negative = inhibition": -16.3}, {"smiles": "Cc1ccc(C(=O)NNc2ncnc3ccccc23)cc1", "activity change, negative = inhibition": 0.16}, {"smiles": "Cc1cccc(N2CCN(S(=O)(=O)c3ccc4[nH]c(=O)c(=O)[nH]c4c3)CC2C)c1", "note": "(stereo unspecified)", "Potency": "25.1 µM (active)"}, {"smiles": "COc1ccc(/C=C2/SC(=O)N(CCCCCC(=O)Nc3ccccc3C(=O)O)C2=S)cc1", "activity change, negative = inhibition": 24.4}, {"smiles": "COc1cc(OC)c(OC)cc1/C=C/c1nc2ccccc2c(=O)n1-c1ccc(Br)c(C)c1", "activity change, negative = inhibition": 22.7}, {"smiles": "O=c1cc(C(F)(F)F)[nH]c(=O)n1C1CCCCC1", "activity change, negative = inhibition": 5.99}, {"smiles": "Cn1ccc2cc(S(=O)(=O)N3CCCC(C(=O)NCc4ccccc4F)C3)ccc21", "note": "(stereo unspecified)", "activity change, negative = inhibition": 9.68}, {"smiles": "Cc1ccc(NC(=O)c2ccc3[nH]c(C)cc(=O)c3c2)c(C)c1", "activity change, negative = inhibition": -25}, {"smiles": "COc1cccc(NC(=O)C(=O)NCC(c2ccc3c(c2)OCO3)N2CCN(C)CC2)c1", "note": "(stereo unspecified)", "activity change, negative = inhibition": -9.86}, {"smiles": "N#Cc1c(-c2ccccc2)cc(-c2ccccc2)nc1SCC(=O)O", "activity change, negative = inhibition": 28.5}, {"smiles": "CCOc1cc(-c2nnc(SCC(=O)NC3CCCC3)nc2-c2ccc(OC)c(OCC)c2)ccc1OC", "activity change, negative = inhibition": -29.7}, {"smiles": "Cc1ccc(NC(=O)c2ccc(CN3CC(=O)N4CCCCC4C3=O)cc2)c(Cl)c1", "note": "(stereo unspecified)", "activity change, negative = inhibition": 2.76}, {"smiles": "CCOc1ccc(NC(=O)c2c(NC(=O)Cc3ccccc3)sc3c2CCCCC3)cc1", "activity change, negative = inhibition": 25.9}, {"smiles": "CCn1c2c(c(=O)n3ncc(C(=O)N4CCN(c5ccccc5)CC4)c13)CN(Cc1ccc(OC)cc1)CC2", "activity change, negative = inhibition": 1.91}, {"smiles": "O=C(CSc1ccc(-c2ccco2)nn1)NCc1ccc2c(c1)OCO2", "Potency": "15.8 µM (active)"}, {"smiles": "O=S(=O)(NCCNS(=O)(=O)c1ccccc1)c1ccccc1", "activity change, negative = inhibition": -13.9}, {"smiles": "CCOC(=O)c1c(NC(=O)/C=C/c2ccco2)sc(C)c1C", "activity change, negative = inhibition": 26.6}, {"smiles": "COc1ccc(CNC(=O)c2cc3c(-c4ccccc4F)nn(C)c3s2)c(OC)c1", "activity change, negative = inhibition": 1.71}, {"smiles": "CCOc1ccc(NC(=O)CSc2c3c(nc4ccccc24)CCCC3)cc1", "activity change, negative = inhibition": -1.51}, {"smiles": "CC(=O)c1ccc(S(=O)(=O)N2CCC3(CC2)OCCO3)cc1", "activity change, negative = inhibition": 8.96}, {"smiles": "CCc1nnc(NC(=O)C2CCCN2S(=O)(=O)c2ccccc2)s1", "note": "(stereo unspecified)", "activity change, negative = inhibition": -1.63}, {"smiles": "CCc1ccc(NC(=O)Cn2nnc(C(=O)NCc3ccc(OC)cc3)c2N)cc1", "activity change, negative = inhibition": 31.3}, {"smiles": "c1ccc2cc3c(NCCN4CCOCC4)ccnc3cc2c1", "Potency": "14.1 µM (active)"}, {"smiles": "O=C(CSc1ncc(CO)n1Cc1ccc(Cl)cc1)NCc1ccc(F)cc1", "activity change, negative = inhibition": 21.7}, {"smiles": "O=C(/C=C/c1ccco1)Nc1ccc(Oc2ccccc2)cc1", "activity change, negative = inhibition": 13.9}, {"smiles": "Cc1cc(/C=C2\\SC(=O)N(C)C2=O)c(C)n1-c1cccc(C(=O)O)c1", "Potency": "28.2 µM (active)"}, {"smiles": "Cc1ccc(NC(=O)c2nc(S(=O)(=O)Cc3cccc(C)c3)ncc2Cl)cc1", "activity change, negative = inhibition": 16.3}, {"smiles": "COc1ccccc1NC(=O)C(=O)c1cc(C)n(-c2ccccc2F)c1C", "activity change, negative = inhibition": 4.34}, {"smiles": "CCOc1ccccc1NC(=O)Cc1cccs1", "Potency": "10 µM (active)"}, {"smiles": "COc1cccc(-n2cc(C(=O)NCc3cccc(Cl)c3)c3ccccc3c2=O)c1", "activity change, negative = inhibition": 12.9}, {"smiles": "Cc1cccc2c1-c1sc(C(=O)Nc3ccc(F)cc3F)cc1CO2", "activity change, negative = inhibition": -1.64}, {"smiles": "C/C(=N\\NC(=O)c1ccccc1F)c1ccccn1", "activity change, negative = inhibition": 11.4}]}]}
